Sampled rows, rich in hits. Any-hit rate of the full collection: about 6.6%.
KB-3-1 tox: KB-3-1 parental cell cytotoxicity | KB-3-1 viability, CellTiter-Glo ATP luminescence, 72 h | Potency, µM (series often up to 46.1 µM), most hits filed as cytotoxic | 400,000 compounds, 1.4% hits | AID 1347075; further: on the % scale 0 is the no-effect control and ±100 the full control effect; nearly all actives have a fitted effect of over 60% in size
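Cytotoxicity measured as CellTiter-Glo luminescence after 72 h at 37 C. Compound titrations were pinned onto drug-naive KB-3-1 parental adenocarcinoma cells grown in DMEM with 10% FBS, and normalized data fitted to concentration-response curves.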
HepG2 tox: counter-screen for TGF-b inhibitors: cytotoxicity in HepG2 cells; HepG2 CAGA-GFP viability, ATP luminescence, 18 h; Potency, µM (highest dose often 46.1 µM), inactives show at the highest dose activity change, negative = cytotoxicity, actives largely listed as cytotoxic; 410,000 compounds, 0.76% hits
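CellTiter-Glo luminescence gave cytotoxicity after 18 hours at 37 degrees C. The cells were HepG2 CAGA-GFP in 1% FBS DMEM, stimulated with 500 pg/mL TGF-beta after compound addition. %Activity was normalised to no-cell wells (complete cell-killing) and DMSO (no toxicity), and curves were fitted and classified.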
TGFb SMAD3 inh: inhibitors of TGF-b signaling; HepG2 CAGA-GFP TGF-b/SMAD3 reporter, GFP fluorescence, 18 h; TGF-beta stimulated, 500 pg/mL final; Potency, µM (top dose mostly 46.1 µM), without a hit: top-dose activity, negative = inhibition, actives largely listed as inhibitors; 410,000 compounds, 1.2% hits; further: on the % scale 0 is the no-effect control and ±100 the full control effect; nearly all actives have a fitted effect of over 65% in size
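Cell-based qHTS in HEPG2 carrying a CAGA-GFP Smad reporter; compounds added before 500 pg/mL final TGF-beta, 18 h incubation at 37 degrees C, GFP fluorescence quantified per cell by imaging cytometry.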
HT1080NT lethal: kills 2HG-producing HT-1080-NT fibrosarcoma cells | HT-1080-NT fibrosarcoma viability, CellTiter-Glo ATP luminescence, 48 h | Potency, µM (top dose mostly 46.1 µM), inactives show at the highest dose activity, negative = less viability, usual class: cytotoxic | 360,000 compounds, 1.6% hits | AID 686970;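 further: NT is the 2HG producing partner of a matched IDH1 knockdown line; 0% = DMSO-treated cells and -100% = media-only wells without cells; nearly all actives have a fitted effect of over 55% in size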
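HT-1080-NT; 750 cells/well; 5% FBS RPMI; 48 h compound, 37 degrees C; CellTiter-Glo luminescence; curve fitting and curve-class assignment.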
HT1080 IDH1KD tx: HT-1080 IDH1 knockdown cell toxicity (counter line) | HT-1080 IDH1 knockdown viability, ATP luminescence, 48 h | 360,000 compounds, 2% hits | Potency, µM (titrated, usually from 46.1 µM), for the others: at the top dose activity, negative = toxicity, most hits filed as cytotoxic | AID 686971;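 further: 0% = DMSO wells and -100% = cell-free medium wells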
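CellTiter-Glo luminescence after 48 h compound exposure at 37 degrees C of IDH1-knockdown HT-1080 cells in 5% FBS RPMI. %Activity scaled between DMSO wells and cell-free media wells, with curves fitted and assigned curve classes.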
KB-V1 MDR tox: KB-V1 MDR subline cytotoxicity; KB-V1 MDR cells viability, CellTiter-Glo, 72 h; Potency, µM (series often up to 46.1 µM), actives largely listed as cytotoxic; 400,000 compounds, 3.4% hits; further: on the % scale 0 is the no-effect control and ±100 the full control effect; nearly all actives have a fitted effect of over 60% in size
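KB-V1, DMEM (no phenol red) + 10% FBS; cpd pin-transferred, titration series; 72 h, 37 degrees C; CellTiter-Glo, luminescence. Data normalized, curve-fit.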
* marks the source's active call; other numbers are inactive results; i = inactive; ? = inconclusive; . = no result given; [ ] = dose if it differs, or a comment. The call rests on the fitted dose curve; in most records, active means well fitted curve in the direction sought with a large enough effect; inconclusive means small, poorly fitted or top-dose-only effect, or another doubt; inactive means no such curve, though single readings can be large; an effect the other way counts as inactive or inconclusive. Potency means the concentration at half of the fitted maximal effect.

SMILES	KB-3-1 tox	HepG2 tox	TGFb SMAD3 inh	HT1080NT lethal	HT1080 IDH1KD tx	KB-V1 MDR tox
Cc1cccc(-c2nnc(SCc3cc(=O)c4cccc(Cl)c4[nH]3)n2C)c1	i	-36.6%	?	.	.	i
Cc1ccc(C)c(NC(=O)COC(=O)c2cccc3c2C(=O)c2ccccc2C3=O)c1	?	-21.1%	?	-1.1%	-6.8%	14.6µM*
O=C(c1ccc2c(c1)OCCO2)N(Cc1cccnc1)c1nc2c(F)cc(F)cc2s1	.	-19.9%	?	.	.	.
CN(C)c1ccc(/C=C/c2cc(=O)[nH]c3ccccc23)cc1	i	1.5%	-6.9%	.	.	i
COCCN(CC(=O)Nc1cccc(C)c1C)C(=O)C1(c2ccccc2)CC1	i	-6.3%	-10.0%	0.0%	-0.6%	18.4µM*
CN(C)c1ccc2nc3ccc(=O)cc-3sc2c1	?	-104.2%	?	?	?	16.4µM*
O=C(Cc1ccccc1)Nc1c(C(=O)Nc2ccccc2F)oc2ccccc12	i	5.4%	9.5%	.	.	i
CCCCn1c(=N)n(CCCOc2ccc(F)cc2)c2ccccc21	.	12.6µM*	15.8µM*	.	.	.
O=S(=O)(c1ccccc1)c1nc(-c2ccccc2)oc1N1CCN(c2cccc(Cl)c2)CC1	i	1.8%	?	.	.	i
CCOc1cc(C(=O)N2CC(=O)Nc3ccc(F)cc3C2c2ccccc2)cc(OCC)c1OCC (stereo not given)	i	-8.8%	22.9%	.	.	i
COc1ccc(-n2nc(C(=O)O)nc2-c2ccccc2)cc1	i	11.2%	9.0%	10.6%	10.4%	i
CN1C(C(=O)Nc2ccc(C(=O)O)cc2)=C(O)c2ccccc2S1(=O)=O	i	5.62µM*	-3.2%	-15.1%	-4.3%	i
COc1ccc(C(=O)NCC2(N3CCN(C)CC3)CCCCC2)cc1	.	-0.2%	2.7%	.	.	.
CN1CCN(CCCNC(=O)c2cn(C)c3ccc(S(=O)(=O)N(C)C)cc3c2=O)CC1	i	35.0%	40.5%	11.3%	11.4%	i
CCC(C)(C)NC(=O)c1ccc(Sc2nncn2C)c([N+](=O)[O-])c1	i	3.3%	3.4%	-7.5%	2.8%	?
Cn1cc([N+](=O)[O-])c(C(=O)Nc2ccc(C3CCCCC3)cc2)n1	?	-104.7%	?	23.1µM*	?	?
CCN(CC)CCN(C(=O)/C=C/c1cccs1)c1nc2ccc(Cl)cc2s1	i	-7.5%	-6.7%	13.2%	?	i
CCc1ccc(-c2cc(C(=O)Nn3cnnc3)c3ccccc3n2)cc1	?	8.91µM*	?	10µM*	14.1µM*	?
COc1ccc(C(CNC(=O)c2cccc(S(=O)(=O)N3CCc4ccccc43)c2)N(C)C)cc1 (stereo not given)	?	-25.7%	-16.0%	-5.6%	-13.6%	i
CCOc1ccc(/C=C/[N+](=O)[O-])c2ccccc12	?	-91.7%	5.01µM*	?	12.6µM*	18.4µM*
CC(=O)Nc1ccc(Nc2cc(C)nc3c(-c4ccccc4)cnn23)cc1	?	-1.9%	0.0%	14.6µM*	13µM*	16.4µM*
COc1cccc(C(=O)NCCS(=O)(=O)NCCCc2ccccc2)c1	i	8.2%	-1.9%	5.7%	0.2%	16.4µM*
CC(C)c1ccc(Nc2c(-c3ccccn3)nc3ccccn23)cc1	?	10µM*	?	.	.	?
Cc1cc(C)c(S(=O)(=O)NCc2csc(-c3ccccc3)n2)c(C)c1	.	-55.6%	.	.	.	.
O=C(/C=C/c1ccccc1F)c1cccc([N+](=O)[O-])c1	i	14.1µM*	?	-13.3%	-24.7%	i
SMILES	KB-3-1 tox	HepG2 tox	TGFb SMAD3 inh	HT1080NT lethal	HT1080 IDH1KD tx	KB-V1 MDR tox
Cc1ccc2cc3c(N)[nH]nc3nc2c1	i	-8.0%	-2.8%	-3.7%	-5.6%	18.4µM*
Cc1c(CN(C)C)c2c(n1C)C(=O)c1ccc(Br)cc1-2	i	-32.1%	-7.5%	?	2.9%[9.24 µM]	i
CC(C)n1ncc2c(C(=O)NCCOc3ccccc3F)cc(C3CC3)nc21	i	-26.2%	?	-3.0%	-8.1%	?
O=C(Nc1nccs1)c1ccc(COc2ccccc2Br)o1	?	-17.2%	?	10µM*	?	14.6µM*
Cc1cc(-c2cccs2)c2c(N)c(C(=O)c3ccc4c(c3)OCO4)sc2n1	?	1.5%	-3.5%	6.3%	8.2%	6.51µM*
COc1ccc(CCCc2nnc(SCC(=O)Nc3ccc(Cl)cc3)o2)cc1	i	2.3%	-0.6%	.	.	i
CCOC(=O)COc1ccc(/C=C/[N+](=O)[O-])c(OCC(=O)OCC)c1	?	-64.4%	?	7.94µM*	5.62µM*	i
CCn1c2ccc(C)cc2c2nnc(SCCN3CCCCC3)nc21	i	-22.3%	-6.7%	?	23.1µM*	i
CCN(CC)C(=O)c1sc2nc(N3CCOCC3)c3c(c2c1N)CCCC3	i	8.5%	-2.0%	8.8%	0.3%	4.61µM*
C=C(C)CNC(=S)N/N=C(\C)c1ccc(-n2ccnc2)cc1	i	0.3%	0.8%	5.2%	0.1%	14.6µM*
CCOC(=O)C(NC(=O)c1ccccc1)(OCC1(CC)COC1)C(F)(F)F (stereo not given)	i	-14.7%	3.3%	-0.9%	-3.1%	18.4µM*
Cc1ccc(N(C)C(=O)C2CCN(S(=O)(=O)c3c(C)noc3/C=C/c3c(C)cc(C)cc3C)CC2)cc1	.	-3.1%	?	.	.	.
CC1(C(=O)NCc2ccccc2Br)CCN1Cc1ccc(-c2ccccn2)cc1 (stereo not given)	?	-20.4%	?	?	?	13µM*
Clc1ccc(-c2cnc(Oc3ccccc3)nc2)cc1	i	-17.7%	24.7%	-5.2%	-2.5%	i
Cc1nn(-c2ccccc2)c(Cl)c1CN(C(=O)CCl)c1ccc(Cl)cc1	?	7.94µM*	10µM*	7.31µM*	5.17µM*	20.6µM*
Cc1sc2c(c1C)c(=O)n(-c1ccccc1)c(=O)n2CC(=O)c1ccc(Cl)cc1	i	7.1%	12.1%	.	.	i

Screening data from PubChem.
